Screening results as filed in PubChem BioAssay.
FLuc modulator = counter-screen for miR-21 project: firefly luciferase inhibitors or activators | purified FLuc, Km substrates, luminescence inhibition | Potency, µM (series often up to 57.5 µM), usual class: inhibitors | actives 6.9% (n = 360,000) | AID 588342; also: nearly all actives have a fitted effect of over 55% in size
Target sequence (P08659 whole entry, looked up): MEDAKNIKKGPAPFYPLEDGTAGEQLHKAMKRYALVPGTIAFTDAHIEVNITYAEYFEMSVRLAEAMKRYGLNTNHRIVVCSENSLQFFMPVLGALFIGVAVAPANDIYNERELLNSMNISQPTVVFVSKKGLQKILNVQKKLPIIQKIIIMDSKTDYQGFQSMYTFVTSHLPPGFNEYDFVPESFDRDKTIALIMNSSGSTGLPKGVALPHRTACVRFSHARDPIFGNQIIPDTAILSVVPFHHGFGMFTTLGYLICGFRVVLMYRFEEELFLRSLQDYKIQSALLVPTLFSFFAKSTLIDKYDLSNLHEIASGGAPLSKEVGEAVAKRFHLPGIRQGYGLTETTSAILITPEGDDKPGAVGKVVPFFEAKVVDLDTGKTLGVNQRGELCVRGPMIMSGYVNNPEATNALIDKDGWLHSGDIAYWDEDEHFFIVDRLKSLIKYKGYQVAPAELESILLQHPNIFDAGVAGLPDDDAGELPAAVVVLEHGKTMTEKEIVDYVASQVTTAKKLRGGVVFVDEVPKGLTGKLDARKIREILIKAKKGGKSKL
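Biochemical qHTS of compounds, final roughly 60 µM downward over six points, against 10 nM purified firefly luciferase using Km concentrations of substrates (10 uM D-luciferin, 10 uM ATP) in Tris acetate pH 7.5 buffer; luminescence output.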
NPC1 prom act = activates the NPC1 promoter; Huh7 NPC1 promoter luciferase reporter, 24 h; Potency, µM (titrated, usually from 9.22 µM), usual class: activators; actives 2.4% (n = 320,000); AID 485313; also: nearly all actives have a fitted effect of over 60% in size
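Compounds in DMSO were transferred onto Huh7 NPC1-luciferase reporter cells pre-incubated 2 h; after 24 h at 37 °C, Amplite reagent was dispensed and luminescence recorded 10 min later.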
ELG1 genotox = genotoxicity induction in ELG1-luciferase HEK293T cells. HEK293T ELG1-luciferase reporter, luminescence, 16 h. Potency, µM (top dose mostly 46 µM), actives largely listed as activators. actives 1.3% (n = 330,000). AID 504466; also: nearly all actives have a fitted effect of over 60% in size
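Reporter readout depends on ELG1 protein level, which increases with genetic stress. After 16 hr compound exposure at 37 °C, luciferase activity was quantified using ONE-Glo.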
ELG1 DNA repair = blocks ELG1-dependent DNA repair in HEK293T cells | Potency, µM (doses to about 46.1 µM), actives largely listed as inhibitors | actives 2.3% (n = 330,000) | AID 504467 | HEK293T ELG1-luciferase reporter, luminescence, 16 h; DNA damage induced by 5-fluorouridine; also: nearly all actives have a fitted effect of over 55% in size
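DMSO vehicle served as the neutral condition. Each well held 2,000 cells given 5-fluorouridine plus compound; after 16 hr at 37 °C/5% CO2, ONE-Glo was added and luciferase measured 30 min later.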
Rab9 promoter act = activators of Rab9 promoter; Huh7 Rab9 promoter-luciferase reporter, luminescence, 24 h; Potency, µM (titrated, usually from 9.22 µM), actives largely listed as activators; actives 2.8% (n = 320,000); also: nearly all actives have a fitted effect of over 60% in size
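Using Huh7 cells stably transfected with Rab9 promoter–luciferase, compounds were incubated 24 h at 37 °C, 5% CO2; luciferase luminescence was read 10 min after reagent addition.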
SMN2 splice enh = SMN2 splice variant enhancement; AID 1458; Potency, µM (series often up to 46.1 µM), actives largely listed as activators; actives 2.8% (n = 210,000); HEK293 SMN2-luciferase splicing reporter, luminescence, 30-36 h; also: nearly all actives have a fitted effect of over 55% in size
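HEK293 cells carry an SMN2 […]–luciferase reporter in which exon 7 inclusion puts luciferase in frame. Cells were plated 10-12 h before compound addition, then incubated 30-36 h at 37C. ONE-Glo luminescence was read; sodium butyrate at 4.5 mM final served as control.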
Numbers stand for hits; - = inactive; ? = inconclusive; . = not tested or not shown; [ ] = remark or other dose. Rows were chosen to be rich in hits. Some 9.2% of all compounds tested hit in one or more screens of this group. Calls follow the shape of the dose curve; as a rule, active = well fitted curve in the direction sought with a large enough effect; inconclusive = small, poorly fitted or top-dose-only effect, or another doubt; inactive = no such curve, though single readings can be large; an effect the other way counts as inactive or inconclusive.

SMILES	FLuc modulator	NPC1 prom act	ELG1 genotox	ELG1 DNA repair	Rab9 promoter act	SMN2 splice enh
COC(=O)C(Cc1ccc(N(CCCl)CCCl)cc1)N=Cc1ccccc1O (stereo unspecified)	-	-	?	18.3µM	-	.
Cc1nc(Cl)sc1C(=O)Nc1ccc2ccccc2c1	7.6µM	-	?	?	?	13µM
Clc1ccc(C(Cl)(Cl)Cl)cc1Cl	.	.	.	.	.	-
CCC1C=CC=CC[C@H](C)[C@@H](O)[C@](C)(O)C(=O)[C@@H](C)[C@H](O)[C@@H](C)C(=O)[C@H](C)[C@@H](O)[C@H](C)C=CC(=O)OC2[C@@H](C)C(CC1)OC1(CC[C@@H](C)C(C[C@H](C)O)O1)[C@@H]2C (stereo partly specified)	-	-	-	11.6µM	-	.
CC(Oc1ccc(Br)cc1)C(=O)N(Cc1nc(-c2ccccc2)no1)C(C)C (stereo unspecified)	-	.	.	.	.	-
CCCOP(=O)(OCCC)c1nc(-c2ccccc2)oc1NCc1ccccc1	-	-	-	?	-	-
O=C(O)CCn1cc(C=C2C(=O)NC(=S)NC2=O)c(-c2ccccc2)n1	23.9µM	-	-	-	-	-
CN(C)C(=O)Oc1cccc(-c2cn3cc(Cl)ccc3n2)c1	3µM	?	-	?	?	11µM
CCOc1ccc2nc(N3CCC(C(=O)N4CCC5(CC4)OCCO5)CC3)sc2c1	15µM	?	-	?	?	.
CC(C)C[C@H]1C(=O)N2CCC[C@H]2[C@]2(O)O[C@](NC(=O)[C@@H]3C=C4c5cccc6[nH]c(Br)c(c56)CC4N(C)C3)(C(C)C)C(=O)N12 (stereo partly specified)	-	-	-	18µM	-	-
CN(Cc1ccccc1)C(=O)Cn1c(=O)oc2cc(S(=O)(=O)NCc3ccccc3)ccc21	-	-	-	?	-	-
Cc1cc[c]([Sb]2[O]C([C@H](O)[C@H](O)C(=O)O)[C@@H](CO)[O]2)cc1 (stereo partly specified)	.	.	.	.	.	-[9.22 µM]
Cc1ccc(N/N=C/c2c(O)n(-c3ccccc3)c(=O)[nH]c2=O)cc1	?	-	?	4.1µM	-	-
COc1ccc(CN2C(=O)NC(=O)/C(=C\c3cc(OC)c(OC)c(OC)c3)C2=O)cc1	19µM	-	-	?	-	-
C[C@H]1CCCC(=O)CCC/C=C/c2cc(O)cc(O)c2C(=O)O1	-	-	-	21µM	-	-
O=C(NCc1ccccc1)C(=O)NCC1OCCN1S(=O)(=O)c1ccc([N+](=O)[O-])cc1 (stereo unspecified)	-	-	-	?	-	-
O=C1NC(=O)N(c2ccccc2F)C(=O)/C1=C/c1ccc(Sc2nc3ccccc3[nH]2)o1	?	-	-	-	-	-[1.84 µM]
CN(C)C(=O)Oc1ccc(-c2cn3cc(C(F)(F)F)ccc3n2)cc1	3µM	?	-	?	-	?
Cc1ccc2c(c1N)C(=O)c1ccccc1C2=O	4.3µM	3.2µM	?	?	?	?
Cc1ccc(Cl)cc1N1CCN(C(=O)C2CCCN(S(=O)(=O)c3ccc(Br)s3)C2)CC1 (stereo unspecified)	-	.	.	.	.	-
CN(C)C(=O)Oc1ccc(-c2nnco2)cc1	-	-	-	-	-	-
CCC1CN2CCc3cc(OC)c(OC)cc3C2CC1CC1NCCc2cc(OC)c(OC)cc21 (stereo unspecified)	.	.	.	.	.	-
NC(Cc1ccccc1)c1nc2ccccc2[nH]1 (stereo unspecified)	?	-	-	?	-	.
CC1CC(C)CN(S(=O)(=O)c2ccc3c(c2)oc(=O)n3CC(=O)NCc2cccnc2)C1 (stereo unspecified)	-	-	-	3.7µM	-	.
CC[C@]12CCCN3CCC4(c5ccccc5NC4C(C(=O)O)C1)C32 (stereo partly specified)	.	.	.	.	.	-
COc1ccc(/C=C2\C(=O)NC(=O)N(Cc3ccccc3)C2=O)c(OC)c1OC	-	-	-	-	-	-
FC(F)(F)c1ccc(CSc2ccccn2)cc1	15.1µM	-	-	-	-	.
COc1cccc(-n2c(/C=C/c3ccc(O)c(O)c3)nc3ccccc3c2=O)c1	?	-	-	8.2µM	-	.
O=S(=O)(O)F	.	.	.	.	.	-
Cc1ccnc(SCc2nc3ccccc3s2)n1	6.7µM	?	9.2µM	?	3.5µM	11µM
